Results as given in PubChem BioAssay.
Records with an inconclusive call do not appear. For part of these data: Entries with a potency or affinity are not part of this list. Calls of active or inactive are those of the source. Rule as the data show it: active = fluorescence slope change above about 50%; inconclusive = mostly about 31% to 49%; inactive = weaker than that.

What was measured:
[1] = target: ATP-dependent translocase ABCB1 (Homo sapiens) (UniProt P08183); assay: P-glycoprotein substrate transport blockade – cell-based (AID 377); conditions: MDR1-expressing cells, fluorescent substrate accumulation slope; stronger effect = higher value; concentration not given here
Chain of ATP-dependent translocase ABCB1 (Homo sapiens) (P08183 whole entry, looked up): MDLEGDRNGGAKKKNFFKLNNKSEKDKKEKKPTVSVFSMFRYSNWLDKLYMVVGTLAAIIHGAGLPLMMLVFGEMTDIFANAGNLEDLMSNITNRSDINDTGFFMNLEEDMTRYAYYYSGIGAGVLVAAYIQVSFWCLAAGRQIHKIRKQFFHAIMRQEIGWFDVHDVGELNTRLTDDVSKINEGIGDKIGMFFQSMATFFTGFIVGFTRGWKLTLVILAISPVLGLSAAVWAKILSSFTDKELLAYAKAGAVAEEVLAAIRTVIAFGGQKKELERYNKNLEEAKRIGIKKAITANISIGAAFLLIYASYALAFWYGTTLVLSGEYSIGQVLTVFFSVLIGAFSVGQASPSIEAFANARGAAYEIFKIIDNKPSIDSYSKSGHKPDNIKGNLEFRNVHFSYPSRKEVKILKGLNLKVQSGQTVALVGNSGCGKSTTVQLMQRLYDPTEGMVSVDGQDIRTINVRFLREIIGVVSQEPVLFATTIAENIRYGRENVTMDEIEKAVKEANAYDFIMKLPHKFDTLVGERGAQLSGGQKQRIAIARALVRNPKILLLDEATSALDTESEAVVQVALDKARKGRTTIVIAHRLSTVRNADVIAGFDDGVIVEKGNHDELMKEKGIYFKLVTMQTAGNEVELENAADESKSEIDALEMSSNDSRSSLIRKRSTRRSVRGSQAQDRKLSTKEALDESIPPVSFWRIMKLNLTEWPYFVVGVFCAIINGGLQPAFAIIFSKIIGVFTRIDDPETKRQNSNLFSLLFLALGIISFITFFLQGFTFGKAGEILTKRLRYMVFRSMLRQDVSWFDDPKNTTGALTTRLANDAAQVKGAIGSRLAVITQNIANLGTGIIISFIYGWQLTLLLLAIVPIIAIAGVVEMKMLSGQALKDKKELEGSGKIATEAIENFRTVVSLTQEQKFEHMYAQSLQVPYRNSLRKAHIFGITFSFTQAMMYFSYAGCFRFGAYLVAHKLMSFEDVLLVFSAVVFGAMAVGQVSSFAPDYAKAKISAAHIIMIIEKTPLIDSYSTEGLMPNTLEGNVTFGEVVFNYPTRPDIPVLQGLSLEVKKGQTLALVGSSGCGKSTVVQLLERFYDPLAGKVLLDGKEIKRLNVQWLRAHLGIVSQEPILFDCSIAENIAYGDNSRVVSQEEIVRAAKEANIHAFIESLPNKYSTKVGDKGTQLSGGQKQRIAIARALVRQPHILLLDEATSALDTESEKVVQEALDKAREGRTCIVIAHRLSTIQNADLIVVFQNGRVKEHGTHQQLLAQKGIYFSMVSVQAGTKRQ

[2] = blockers of polyQ-driven CASP3 activation – cell-based (AID 1583); conditions: polyglutamine-induced caspase-3 activation, cell assay; stronger effect = higher value;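 tested at 10 µM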
[3] = yeast 75Q aggregation reduction – 75Q-TubU reporter (AID 1593); conditions: Yeast 75Q polyglutamine aggregation reporter
[4] = restoration of touch response, mutant HTT neurons – whole organism, C. elegans mechanosensory neurons, N-terminal huntingtin (AID 1599); conditions: C. elegans polyQ-huntingtin mechanosensory neurons, stronger effect = higher value
[5] = blockers of cytochrome c efflux from mitochondria – biochemical, purified mitochondria (AID 1603); conditions: stronger effect = lower value;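 also: mouse liver mitochondria challenged with calcium chloride; signal normalized to the plate average as 100%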
[6] = polyglutamine aggregate formation blockers (AID 1604); conditions: polyglutamine-induced protein aggregation inhibition assay; stronger effect = higher value; tested at 2.5 µM

SMILES: O=C(O)CCC(=O)Nc1ccc(S(=O)(=O)Nc2nccs2)cc1
- fluorescence slope change [1]: 2.1% (inactive)
- inhibition [2]: -5.43%
- score [3]: 1.2
- rescue above control [4]: -4.64
- cytochrome c release ratio [5]: 0.78
- inhibition of aggregation [6]: 100%

SMILES: Clc1ccccc1C(c1ccccc1)(c1ccccc1)n1ccnc1
- fluorescence slope change [1]: 67.9% (active)
- inhibition [2]: 60.7%
- score [3]: 0.26
- rescue above control [4]: -7
- cytochrome c release ratio [5]: 4.6
- inhibition of aggregation [6]: 41.7%

SMILES: CCOC(=O)[C@H](CCc1ccccc1)N[C@@H](C)C(=O)N1CCC[C@H]1C(=O)O
- fluorescence slope change [1]: 54.7% (active)
- inhibition [2]: 21.1%
- score [3]: 1.21
- rescue above control [4]: 6.04
- cytochrome c release ratio [5]: 1.13
- inhibition of aggregation [6]: 72.2%

SMILES: CCN(CC)C(=O)N1CCN(C)CC1
- fluorescence slope change [1]: 25.5% (inactive)
- inhibition [2]: 14.8%
- score [3]: 1.32
- rescue above control [4]: -3.55
- cytochrome c release ratio [5]: 0.61
- inhibition of aggregation [6]: 85.9%

SMILES: CN1Cc2c(N)cccc2C(c2ccccc2)C1 (stereo unspecified)
- fluorescence slope change [1]: 80.5% (active)
- inhibition [2]: 63.6%
- score [3]: 1.13
- rescue above control [4]: -9.83
- cytochrome c release ratio [5]: 0.88
- inhibition of aggregation [6]: 75%

SMILES: OC(CCN1CCCCC1)(c1ccccc1)c1ccccc1
- fluorescence slope change [1]: 18.2% (inactive)
- inhibition [2]: 19.5%
- score [3]: 1.21
- rescue above control [4]: 10.4
- cytochrome c release ratio [5]: 1.45
- inhibition of aggregation [6]: 65%

SMILES: CN1CCC(OC(c2ccccc2)c2ccccc2)CC1
- fluorescence slope change [1]: 7.9% (inactive)
- inhibition [2]: -34.9%
- score [3]: 1.74
- rescue above control [4]: -9.83
- cytochrome c release ratio [5]: 1.09
- inhibition of aggregation [6]: 81.6%

SMILES: O=C(O)c1ccccc1Nc1cccc(C(F)(F)F)c1
- fluorescence slope change [1]: 92.3% (active)
- inhibition [2]: -0.73%
- score [3]: -0.37
- rescue above control [4]: 3.52
- cytochrome c release ratio [5]: 1.3
- inhibition of aggregation [6]: 73.1%

SMILES: C[N+]12CCC(CC1)C(OC(=O)C(O)(c1ccccc1)c1ccccc1)C2 (stereo unspecified)
- fluorescence slope change [1]: 27.6% (inactive)
- inhibition [2]: 10.9%
- score [3]: 1.31
- rescue above control [4]: 14.7
- cytochrome c release ratio [5]: 1.79
- inhibition of aggregation [6]: 73.8%

SMILES: CC1(C)OC(=O)NC1=O
- fluorescence slope change [1]: 19.4% (inactive)
- inhibition [2]: -3.41%
- score [3]: 1.47
- rescue above control [4]: 14.1
- cytochrome c release ratio [5]: 0.85
- inhibition of aggregation [6]: 33.3%

SMILES: COc1ccc(CCN2CCC(Nc3nc4ccccc4n3Cc3ccc(F)cc3)CC2)cc1
- fluorescence slope change [1]: 189% (active)
- inhibition [2]: 17.9%
- score [3]: 1.54
- rescue above control [4]: 0
- cytochrome c release ratio [5]: 0.61
- inhibition of aggregation [6]: -3.03%

SMILES: CCOc1ccc(Cc2nccc3cc(OCC)c(OCC)cc23)cc1OCC
- fluorescence slope change [1]: 86.8% (active)
- inhibition [2]: 34.8%
- score [3]: 1.54
- rescue above control [4]: -2.91
- cytochrome c release ratio [5]: 1.13
- inhibition of aggregation [6]: -10.6%

SMILES: CCCCNc1ccc(C(=O)OCCN(C)C)cc1
- inhibition [2]: 3.42%
- score [3]: 1.3
- cytochrome c release ratio [5]: 0.87
- inhibition of aggregation [6]: 21.1%

SMILES: CC(C)NNC(=O)c1ccncc1
- fluorescence slope change [1]: 97.9% (active)
- inhibition [2]: 12.9%
- score [3]: 1.22
- cytochrome c release ratio [5]: 1.02
- inhibition of aggregation [6]: 71.4%
